Test results reported in PubChem BioAssay AID493231 (Broad Institute, 2011).
Results with a measured potency or affinity are listed apart.

The molecules below were run against Acyl-homoserine lactone acylase PvdQ (Pseudomonas aeruginosa (strain ATCC 15692 / DSM 22644 / CIP 104116 / JCM 14847 / LMG 12228 / 1C / PRS 101 / PAO1)) (UniProt Q9I194) (assay: PvdQ acylase enzyme activity blockers – biochemical, fluorescence, plate reader and imaging, cherry-picks, dose response (AID 493231;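 note: 0% = neutral control wells and -100% = reference inhibitor wells; more negative values mean stronger inhibition of the acylase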)). Details: purified PvdQ acylase, fluorogenic substrate; series mostly up to 10 µM; activity change, negative = inhibition: at the top concentration; call rule not given here.
Acyl-homoserine lactone acylase PvdQ (Pseudomonas aeruginosa (strain ATCC 15692 / DSM 22644 / CIP 104116 / JCM 14847 / LMG 12228 / 1C / PRS 101 / PAO1)), sequence (Q9I194 whole entry, looked up): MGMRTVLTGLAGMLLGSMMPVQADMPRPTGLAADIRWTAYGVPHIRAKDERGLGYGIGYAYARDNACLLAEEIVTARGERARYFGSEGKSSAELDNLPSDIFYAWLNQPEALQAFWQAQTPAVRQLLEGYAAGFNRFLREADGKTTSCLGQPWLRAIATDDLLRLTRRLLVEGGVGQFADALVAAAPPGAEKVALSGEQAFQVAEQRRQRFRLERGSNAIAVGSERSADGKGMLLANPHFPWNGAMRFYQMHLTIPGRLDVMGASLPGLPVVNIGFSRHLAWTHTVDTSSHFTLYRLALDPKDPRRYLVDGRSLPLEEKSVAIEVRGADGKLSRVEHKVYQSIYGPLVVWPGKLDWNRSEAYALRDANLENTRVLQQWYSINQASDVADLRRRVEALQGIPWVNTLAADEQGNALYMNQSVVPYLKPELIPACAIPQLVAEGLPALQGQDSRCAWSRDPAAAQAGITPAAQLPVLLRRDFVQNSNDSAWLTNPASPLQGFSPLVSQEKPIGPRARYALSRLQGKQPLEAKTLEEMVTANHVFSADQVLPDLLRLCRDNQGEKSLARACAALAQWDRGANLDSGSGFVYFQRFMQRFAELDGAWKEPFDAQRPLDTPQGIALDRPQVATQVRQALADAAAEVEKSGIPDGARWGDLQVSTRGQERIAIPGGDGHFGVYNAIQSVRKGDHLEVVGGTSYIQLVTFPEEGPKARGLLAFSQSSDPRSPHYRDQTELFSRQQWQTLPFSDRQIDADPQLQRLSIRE

Activity change, negative = inhibition, inactive:
COc1ccc(-c2cc3ccccc3cn2)cc1 -0.188 unspecified
COc1ccc(S(=O)(=O)NCCc2ccccc2)c2cccnc12 15 unspecified
S=C(NCc1ccc2c(c1)OCO2)Nc1ccc2nsnc2c1 10.7 unspecified
Cc1cc(C(=O)OCC(=O)Nc2cc(C)on2)c2ccccc2n1 2.6 unspecified
O=C(Nc1cccc(NC(=O)c2sc3ccccc3c2Cl)c1)c1ccco1 9.49 unspecified
CC1CCCCN1C(=O)CSc1nc2ccccc2[nH]1 (centres undefined) 5.53 unspecified
Cc1ccc(N(c2ncnc(N)c2[N+](=O)[O-])C2CCCCC2)cc1 9 unspecified
COc1ccc(C(=O)N/N=C/c2ccc(OC)c(CN3CCCc4ccccc43)c2)cc1 4.56 unspecified
COc1ccc(Nc2nnc(-c3ccc(C)cc3)c3ccccc23)cc1C(=O)N1CCCCC1 -4.51 unspecified
O=C(NCCc1ccc2c(c1)OCCO2)c1ccccc1F -6.28 unspecified
O=C(OCc1nc2ccccc2s1)c1ccc([N+](=O)[O-])o1 7.21 unspecified
CCCCNc1c(C(=O)OCC)c(=O)[nH]c2ccccc12 3.06 unspecified
CC(=O)N/N=C/c1c(C)[nH]n(-c2ccccc2)c1=O -7.85 unspecified
O=C(Nc1cccc(Br)c1)c1ccc2c(c1)SC1=NS(=O)(=O)CCN12 6.99 unspecified
CN(C(=O)CCn1c(=S)oc2ccccc21)c1ccc(F)cc1 9.4 unspecified
Cc1ccccc1-c1cc(C(=O)NCc2cccs2)nn1CC1CC(c2cccc([N+](=O)[O-])c2)=NO1 (centres undefined) -2.87 unspecified
COc1ccc(CC(=O)NNC(=S)NCC2CC2)cc1OC -1.58 unspecified
Cc1cc(NCCCn2ccnc2)n2nc(-c3ccc(Cl)cc3)cc2n1 4.65 unspecified
COc1cc2nc(CN3CCN(S(=O)(=O)c4c(F)cccc4F)CC3)[nH]c(=O)c2cc1OC 3.22 unspecified
